Source: the supplement of paper PMC3334620
In all, about 33,000 sequences were measured (“E-score (-0.5 to 0.5)”: median about -0.017, highest 2% from about 0.3 on). Only a selection was taken, and the highest values are over-represented in it overall.

Target: T1, Sut1 (UniProt P53032)
T1 sequence: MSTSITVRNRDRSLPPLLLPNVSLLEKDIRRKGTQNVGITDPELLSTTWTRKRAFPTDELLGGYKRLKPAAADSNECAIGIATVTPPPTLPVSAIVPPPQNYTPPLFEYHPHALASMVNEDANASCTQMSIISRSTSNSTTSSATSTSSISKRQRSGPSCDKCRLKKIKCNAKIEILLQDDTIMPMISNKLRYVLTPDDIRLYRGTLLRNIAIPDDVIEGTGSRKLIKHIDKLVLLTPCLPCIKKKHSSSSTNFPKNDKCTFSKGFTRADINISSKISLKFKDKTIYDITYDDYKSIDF
Experiment: PBM E-score (8-mer binding enrichment) (E-score (-0.5 to 0.5)); higher = stronger / more preferred TF binding
Details: protein concentration: 200 nM; construct: GST-full length
Method in brief: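 Using PURExpress in vitro transcription/translation, GST-tagged yeast transcription factors were made in full-length or DNA-binding-domain form. These were applied at about 100-200 nM to double-stranded universal all-10-mer Agilent arrays, and bound protein was detected with fluorescent anti-GST. Scans were normalised with masliner before the Universal PBM Analysis Suite assigned E-scores to ungapped eight-base words pooled with their reverse complements.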

Sequence	PBM E-score
ACCCCCGG	-0.0829
CCCGTTAG	-0.0959
GTCCGTGA	0.251
ACAGATAT	0.0244
GGCCGGTA	0.0132
CAAACTTA	0.196
AAATTCCA	0.241
TTCGGAAA	0.252
AGACCGGA	0.277
CTTATTTA	0.101
GCAACGGA	0.306
TCACCGGA	0.397
GGCTCCAA	0.00981
TCCATGAA	0.131
CAAAGTCC	0.282
ATTATTCA	0.289
CGGAGCCG	0.338
CGGGCCCG	0.316
CGGACTGA	0.298
CCAACTCA	-0.0222
AGGGAGGG	-0.158
ATACGGTG	0.0347
AAACTCCT	0.016

Sequence	PBM E-score
CCACACGG	-0.0635
AATTCCCA	0.0113
CACTCCAA	0.0306
ATCAATTG	0.197
GCCGAAAA	0.263
ATGCGCTA	-0.0278
ATACGGGC	-0.126
GGCAATTA	0.0911
CCTAACCA	0.0768
AGCGGAAT	0.0494
AAGATGGC	-0.0118
AAATATTT	0.31
ACTCCTGC	0.0597
CGCACATC	-0.156
GTATACAC	-0.0284
CGTTGCAG	-0.136
AGTCCGTC	0.424
ATTGAAAC	0.184
GTTTAGTA	0.208
GCCTTAAA	0.0657
ATCAGATG	-0.0902
ATCCGAAG	0.101
GAATTGGA	0.0498

Sequence	PBM E-score
TCCATAGA	0.00973
AGGAGTAA	0.0575
AGTATATG	0.00722
ACATACTG	0.0299
ATCCGCAG	0.0529
AGATATTA	0.211
ACCCAACG	-0.0276
TCCGGAAA	0.411
CTCCCTCC	-0.2
ACTCCTAG	-0.0737
GGACAGTA	0.184
CCCAAAGC	-0.0681
ACTATAAA	0.321
GCTCTACA	-0.121
GCGACTCC	0.119
GATCAAAC	-0.00328
TGTTCGAA	0.103
GGCTTTCA	0.0417
GTCCACTA	-0.0452
CAAGCGGC	-0.0127
GCGGAGAC	0.183
CTTTTATC	0.26
TTAATTAA	0.0737

Sequence	PBM E-score
CCGGACAC	0.112
GCCGGACC	0.198
AAGGAGTA	0.0607
ACTCCGCT	0.452
AGCTCCCG	-0.173
ACAACGGA	0.335
CACTATAA	-0.0412
ATTGTCCC	-0.108
AGCCTTTG	-0.165
ACGTAGGC	-0.171
CTGAGTGC	-0.199
TGGACTAA	-0.104
CTTCCGGA	0.347
CAATTTTA	0.234
AGTAGAGG	-0.308
ACCCATGA	-0.124
AAAGCTCC	0.0815
CATATGCG	-0.0808
AATATAAA	0.315
CATATGTC	-0.0849
GTTAGTCA	-0.0461
CATCTCCG	0.478
GCTAGGGA	-0.308

Sequence	PBM E-score
AGAGTCCT	-0.114
CGTCCGGA	0.27
GCCGGAGA	0.316
AGAGTAAG	0.016
ATACGAGG	-0.165
ACTCCGTC	0.48
ACTCCGGC	0.489
ATACTCCA	-0.0121
CTTTCAAA	0.302
GCTAAAAA	-0.0323
GGTATGAA	0.114
CTACAATA	0.181
GTAATTTA	0.221
CCGTTGGA	0.0326
ACATCGCA	-0.067
GTGCAGGA	-0.23
GACAACGC	-0.0716
AACTCCGC	0.492
CCACTCCA	-0.174
GAGACCCC	-0.146
TCCGGTAA	0.384
GCCGAGCC	-0.0648
CCATCAGA	-0.213

Sequence	PBM E-score
CGCCGTAG	0.0361
GGGACATA	-0.0931
ATACAAAT	0.312
CGCCGGAG	0.391
ACTGTCAA	-0.099
GACCCCGA	0.0897
ACATCGGT	-0.034
CCTTAAAA	0.0539
CATATATC	-0.0165
CACCGTTA	0.0406
AACTCGGT	0.0362
GCAACTAC	0.0638
AATCGGTG	0.0417
CTATCAAC	0.208
AAACGGAG	0.37
GGAAATAA	0.24
CGTACTCC	0.348
AACAAGTT	0.132
CGCCGTTA	-0.0973
CACCGAAA	0.137
CTCCGGCC	0.376
TCGGAAAA	0.372
